Screens as filed in PubChem BioAssay.
JMJD2A Tudor inh: JMJD2A Tudor domain (human) inhibition. O75164. AlphaScreen JMJD2A-Tudor / H3K4me3 peptide binding. Potency, µM (doses to about 114 µM), without a hit: top-dose activity change, negative = inhibition, most hits filed as inhibitors. actives 4.4% (n = 390,000); further: on the % scale 0 is the no-effect control and ±100 the full control effect; nearly all actives have a fitted effect of over 50% in size
GLS inh: blocks human kidney-isoform glutaminase activity. O94925. AID 624170. GLS enzymatic activity, qHTS titration. actives 0.21% (n = 410,000). Potency, µM (highest dose often 45.5 µM), for inactives: at the top dose activity change, negative = inhibition, actives largely listed as inhibitors; further: on the % scale 0 is the no-effect control and ±100 the full control effect
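hKGA in 45 mM KH2PO4 pH 8.2, 0.02% Tween-20 with pin-transferred compounds; 1 mM L-glutamine (stock) plus glutamate oxidase/HRP/Amplex Red coupling added. Fluorescence read initially and after 30 min at RT.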
HP1b chromo inh: HP1-beta chromodomain-methylated histone interaction inhibition | P83916 | AlphaScreen HP1-beta / biotin-H3K9me3 peptide binding | Potency, µM (highest dose often 114 µM), for the others: at the highest dose activity change, negative = inhibition, actives largely listed as inhibitors | actives 0.56% (n = 390,000); further: nearly all actives have a fitted effect of over 70% in size
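HP1-beta protein (50 nM final) preincubated 30 min at room temperature with biotinylated H3(1-18)K9me3 peptide (50 nM) in PBS pH 7.4, 0.01% Tween-20, then compound added for 30 min. AlphaScreen streptavidin donor/nickel chelate acceptor beads (10 ug/mL final), 30 min dark, luminescence read.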
BAZ2B block: inhibitors of human BAZ2B bromodomain | AlphaScreen BAZ2B-H3K14Ac peptide displacement | Q9UIF8 | Potency, µM (series often up to 114 µM), without a hit: at the highest dose activity change, negative = inhibition, usual class: inhibitors | actives 4.4% (n = 360,000); further: on the % scale 0 is the no-effect control and ±100 the full control effect; nearly all actives have a fitted effect of over 60% in size
Target sequence (Q9UIF8 whole entry, looked up): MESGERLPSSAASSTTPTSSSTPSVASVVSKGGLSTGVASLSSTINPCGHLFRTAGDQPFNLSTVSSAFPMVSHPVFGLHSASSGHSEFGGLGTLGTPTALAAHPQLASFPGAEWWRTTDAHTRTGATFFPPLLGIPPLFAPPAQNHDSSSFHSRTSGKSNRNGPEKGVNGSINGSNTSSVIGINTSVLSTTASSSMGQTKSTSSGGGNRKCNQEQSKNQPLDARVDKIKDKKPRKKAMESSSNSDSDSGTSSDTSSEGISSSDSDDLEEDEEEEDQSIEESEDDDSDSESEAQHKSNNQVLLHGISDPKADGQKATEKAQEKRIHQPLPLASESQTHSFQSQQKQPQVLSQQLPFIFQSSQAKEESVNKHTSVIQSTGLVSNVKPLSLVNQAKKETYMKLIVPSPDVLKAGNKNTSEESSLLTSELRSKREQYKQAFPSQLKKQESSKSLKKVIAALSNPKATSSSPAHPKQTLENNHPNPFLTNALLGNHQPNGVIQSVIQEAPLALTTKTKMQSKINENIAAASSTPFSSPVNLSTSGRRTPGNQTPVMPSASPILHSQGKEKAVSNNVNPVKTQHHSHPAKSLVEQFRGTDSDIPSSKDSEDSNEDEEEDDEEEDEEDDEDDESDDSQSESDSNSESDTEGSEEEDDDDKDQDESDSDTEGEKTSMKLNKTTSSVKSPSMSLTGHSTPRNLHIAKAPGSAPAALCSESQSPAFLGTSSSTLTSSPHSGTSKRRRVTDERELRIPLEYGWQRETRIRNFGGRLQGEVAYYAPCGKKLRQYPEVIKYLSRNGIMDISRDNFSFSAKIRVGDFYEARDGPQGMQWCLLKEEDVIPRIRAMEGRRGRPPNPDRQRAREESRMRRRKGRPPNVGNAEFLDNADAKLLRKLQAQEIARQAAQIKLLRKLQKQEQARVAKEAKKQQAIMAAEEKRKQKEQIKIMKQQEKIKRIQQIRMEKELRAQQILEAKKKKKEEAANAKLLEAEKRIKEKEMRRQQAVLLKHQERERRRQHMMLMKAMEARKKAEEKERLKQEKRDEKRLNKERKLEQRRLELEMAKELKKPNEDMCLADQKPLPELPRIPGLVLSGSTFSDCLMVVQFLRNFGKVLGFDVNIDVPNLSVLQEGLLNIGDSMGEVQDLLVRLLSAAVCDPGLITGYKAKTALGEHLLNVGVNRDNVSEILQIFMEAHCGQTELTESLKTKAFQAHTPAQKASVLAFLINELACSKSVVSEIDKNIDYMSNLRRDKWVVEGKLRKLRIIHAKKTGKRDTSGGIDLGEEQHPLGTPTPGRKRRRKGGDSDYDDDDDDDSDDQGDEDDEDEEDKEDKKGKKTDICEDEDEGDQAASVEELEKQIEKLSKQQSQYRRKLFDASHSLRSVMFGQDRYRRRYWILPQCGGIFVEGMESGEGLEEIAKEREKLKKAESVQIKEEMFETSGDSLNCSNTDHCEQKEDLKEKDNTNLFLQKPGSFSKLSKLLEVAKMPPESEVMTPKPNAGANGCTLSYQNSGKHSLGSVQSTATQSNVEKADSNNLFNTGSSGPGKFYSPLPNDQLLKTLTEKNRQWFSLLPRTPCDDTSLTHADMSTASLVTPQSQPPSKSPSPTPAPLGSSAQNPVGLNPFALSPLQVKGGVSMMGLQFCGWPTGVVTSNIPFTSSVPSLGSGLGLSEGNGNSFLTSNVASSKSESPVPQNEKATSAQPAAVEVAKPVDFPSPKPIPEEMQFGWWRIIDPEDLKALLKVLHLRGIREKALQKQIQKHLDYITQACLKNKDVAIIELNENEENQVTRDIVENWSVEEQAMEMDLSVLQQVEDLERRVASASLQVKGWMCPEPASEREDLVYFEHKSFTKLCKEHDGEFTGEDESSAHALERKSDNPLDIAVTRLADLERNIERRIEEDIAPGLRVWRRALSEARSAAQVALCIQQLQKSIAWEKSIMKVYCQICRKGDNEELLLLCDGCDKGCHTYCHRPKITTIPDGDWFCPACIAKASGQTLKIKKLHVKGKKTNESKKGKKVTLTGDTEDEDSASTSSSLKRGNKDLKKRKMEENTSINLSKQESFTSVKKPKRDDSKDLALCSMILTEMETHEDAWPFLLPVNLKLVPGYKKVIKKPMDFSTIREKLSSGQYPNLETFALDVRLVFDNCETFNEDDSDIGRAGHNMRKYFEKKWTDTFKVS
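BAZ2B 50 nM plus b-H3(5-23)K14Ac 50 nM, PBS pH 7.4/0.01% Tween-20, 30 min RT; compound added (max 110 uM), 30 min RT; streptavidin donor/Ni-chelate acceptor beads 10 ug/mL final, 20 min dark; AlphaScreen read.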
G9a block: blocks human histone lysine methyltransferase G9a; G9a H3K9 monomethylation, AlphaScreen, 2 h; Potency, µM (highest dose often 102 µM), inactives show at the highest dose activity, negative = inhibition, most hits filed as inhibitors; actives 8.8% (n = 350,000); AID 504332; Q96KQ7; further: on the % scale 0 is the no-effect control and ±100 the full control effect; nearly all actives have a fitted effect of over 75% in size
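Readings reflect AlphaScreen signal from monomethyl-H3K9 antibody detection. HMT at 20 nM; substrate b-H3K9 500 nM; cofactor SAM 20 uM; 2 h RT reaction; compounds tested as titrations in qHTS with 15 min preincubation.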
* marks the source's active call; other numbers are inactive results; u = inconclusive; x = no result shown; [ ] = remark or other dose. Rows were chosen to be rich in hits. Some 10% of all compounds tested hit in one or more screens of this group. The call rests on the fitted dose curve; in most records, active means well fitted curve in the direction sought with a large enough effect; inconclusive means small, poorly fitted or top-dose-only effect, or another doubt; inactive means no such curve, though single readings can be large; an effect the other way counts as inactive or inconclusive. Potency means the concentration at half of the fitted maximal effect.

SMILES	JMJD2A Tudor inh	GLS inh	HP1b chromo inh	BAZ2B block	G9a block
CCOC(=O)C1CCN(Cc2ccccc2C)CC1	-5%	28%	17%	56µM*	u
Cc1cccc(OCc2nnc(SCC(=O)N(C(C)C)C(C)C)n2Cc2ccco2)c1C	-27%	2%	15%	-2%	u
COc1cc(CNc2ccccc2SC)ccc1O	35µM*	15%	0%	u	u
COc1ccc(NC(=S)N2CCN(S(=O)(=O)c3ccc(C)cc3)CC2)cc1	-28%	-4%	19%	u	x
COc1ccc(Nc2c([N+](=O)[O-])ccc3c2=NC2(CCCCC2)N=3)cc1	16µM*	19%	8.9µM*	7.1µM*	10µM*
CCOc1ccc(NC(=O)CSc2nnc(CNC(=O)c3ccco3)o2)cc1	-3%	-1%	46%	-3%	-48%
C=CCc1ccccc1OCC(O)CNC(C)C (centres undefined)	-17%	0%	14%	-12%	u
NS(=O)(=O)c1ccc(CCNC(=O)C2COc3ccccc3O2)cc1 (centres undefined)	1%	1%	23%	-7%	114%[59 µM]
CC(C)C(=O)NC(=S)/C=C1/N(C)c2ccccc2C1(C)C	40µM*	-36%	50µM*	32µM*	40µM*
COC(=O)C1=C(O)/C(=C\c2cc(C)n(-c3ccc(F)cc3)c2C)N=C1C	40µM*	-10%	-2%	x	35µM*
O=C(Cn1nc(CNc2ccc(Cl)cc2)[n+]2c1CCCCC2)c1ccc(Br)cc1	-34%	-13%	-11%	u	u
COc1cc(/C=C2\SC(=S)N(CCC(=O)Nc3ccccn3)C2=O)cc(OC)c1OC	-21%[57.1 µM]	-8%	-20%	-20%	7.9µM*
CCCCCN1CN(S(=O)(=O)c2cccs2)c2nc3ccccc3nc21	-20%	-1%	25%	-2%	28µM*
C=CCn1c(SCC(=O)c2cccs2)nc2sc(C)cc2c1=O	-11%	14%	69%	-5%	8%[12.7 µM]
CSc1nc(N2CCOCC2)c2ccccc2n1	-8%	2%	33%	7%	-10%[59 µM]
O=C(COC(=O)Cc1ccc(F)cc1)NC1CCS(=O)(=O)C1 (centres undefined)	-8%	3%	30%	-4%	14%[2.33 µM]
Cc1cc(C(=O)OCC(=O)c2ccc(Cl)c([N+](=O)[O-])c2)c2cccc(C)c2n1	22µM*	1%	-10%	u	u
CC(=O)N1CN(CCCn2ccnc2)Cc2c1sc1c2CCCC1	-20%[11.4 µM]	0%	40%	u	-8%[2.33 µM]
CC1(C2(O)CCCCC2)NCCc2ccccc21 (centres undefined)	0.89µM*	-14%	71µM*	35µM*	32µM*
FC(F)(F)COc1nc(N/N=C/c2cccnc2)nc(N2CCCCC2c2ccccn2)n1 (centres undefined)	-16%	8%	17%	u	4%
CCOC(=O)C(=O)Nc1sc(C(=O)N(CC)CC)c(C)c1C#N	-23%	1%	57%	-20%	50µM*
Cc1c(NC(=O)Oc2ccccc2)sc(=S)n1C	-31%	47%	-14%	u	45µM*
O=C(CN1CCN(Cc2ccccc2)CC1)Nc1ccc2c(c1)CCC2	-10%	-15%	23%	-27%	u
CC(=O)N=Cc1c(C)c(C#N)c(=O)n(C)c1O	-15%	12%	34%	-31%	45µM*
O=C(CN1CCN(c2ccccc2)CC1)c1ccc2cc[nH]c2c1	-12%	10%	28%	14%	11µM*
SMILES	JMJD2A Tudor inh	GLS inh	HP1b chromo inh	BAZ2B block	G9a block
O=C(CNc1ccc(Cl)cc1)NNC(=S)NCc1ccccc1	u	u	6%	-35%	50µM*
Cc1cccc(N/N=C/c2ccccc2O)c1	u	u	-11%	14%	1.6µM*
CC(C)(C)OC(=O)N[C@@H](Cc1ccccc1)c1nnc(SCC(N)=O)o1	-22%	-2%	39%	-10%	u
CCCn1nnnc1NCc1ccccc1OCC	-9%	5%	27%	2%	35µM*
O=C(COc1ccccc1)NCc1ccco1	-13%	-3%	-6%	x	x
CCc1cccc(C)c1NC(=O)c1ccc2c(c1)CCN2S(=O)(=O)c1ccc(Cl)cc1	-20%	1%	14%	0%	-1%[59 µM]
Cc1[nH]n(-c2ccccc2)c(=O)c1C(c1ccccc1C(=O)O)c1c(C)[nH]n(-c2ccccc2)c1=O	-10%	-1%	34%	-29%	u
COc1cccc(CNCCc2c[nH]c3ccccc23)c1OCc1ccc(F)cc1	u	30%	-30%	-31%	10%[2.33 µM]
COc1ccc(C(=O)O)nc1C	5.6µM*	0%	0%	15%	-11%
COc1cc(C(=O)NC2(C(F)(F)F)C(=O)NC(C)=C2C#N)cc(OC)c1OC (centres undefined)	2%	4%	14%	0%	10%[59 µM]
O=C(NCc1ccc(Cl)cc1)c1ccc(NC(=O)N2CC3CCCN3c3ccccc32)cc1 (centres undefined)	-23%	30%	3%	-38%	10µM*
CCc1cccc(-n2c(=O)c3cccnc3n2CC(=O)Nc2ccc(F)c(C)c2)c1	10%	1%	38%	4%	6%[59 µM]
CC(C)N(C(=O)COC(=O)CCC(=O)c1cccs1)c1ccccc1	-8%	0%	30%	x	x
CCCN(CCC)CCCNC(=O)c1cc2c(=O)[nH]c3ccccc3c2n1C	-10%	-2%	16%	9%	32%
Cc1cc(C)nc(N/N=C/c2ccc(N3CCOCC3)cc2)n1	-11%	u	32%	-15%	30%
Nc1ccccc1SCc1cn2cccnc2n1	-25%	10%	33%	9%	35µM*
COc1ccc(C2CC(c3ccccc3)=NN2C(=O)CCC(=O)O)cc1 (centres undefined)	-20%	10%	49%	-3%	x
CCCN1C(=O)/C(=C\c2nc3ccccc3c(=O)[nH]2)c2ccccc21	-16%	-14%	-13%	u	32µM*
Cc1noc(C(=O)NCC2CCCO2)c1Cl (centres undefined)	-14%	-10%	-1%	-16%	17%
O=C(Nc1cc(C(F)(F)F)ccc1Cl)[C@H](O)CCc1ccccc1	26%	x	x	x	x
CCSc1nc2c([nH]1)c(=O)n(C)c(=S)n2C	5µM*	2%	u	x	x
COc1ccc(S(=O)(=O)Nc2cc3c(cc2NCc2ccccc2)n(C)c(=O)n3C)cc1	50µM*	60%	2%	45µM*	16µM*
Cc1ccc(CNC(=O)c2ccc(S(=O)(=O)N(C)C)cc2)n1C	-21%	11%	-14%	-13%	u
CC1Cc2ccccc2N1Cc1cccc([N+](=O)[O-])c1 (centres undefined)	35µM*	-8%	32µM*	13µM*	14µM*
